Experimental findings from PubChem BioAssay (Tox21) are described below.

Several values for one entry are separate records, joined by “and”; a condition that tells them apart may be missing. Equal values may be shown once. A number with no mark means an inactive call. Records with an inconclusive call do not appear. Activity calls are given as the source filed them. Unless noted, calls follow the shape of the dose curve; as a rule, active = well fitted curve in the direction sought with a large enough effect in the repeat runs; inconclusive = weak or mixed curves; inactive = no such curve, though single readings can be large; an effect the other way counts as inactive or inconclusive.

Assay [1] can be described thus: qHTS assay to identify small molecule antagonists of the estrogen related receptor (ERR) signaling pathway from Tox21 library - cell viability counter screen (AID 1224834). Also: nearly all actives have a fitted effect of over 30% in size. The procedure, abridged: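 Cytotoxicity of test substances is gauged in the same ERR cells used for the antagonist screen, after 17.5 h of compound treatment at 37 C, by CellTiter-Fluor fluorescence measured after 30 min.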
On the technique in general: In qHTS, concentration-response curves come from the screen itself.

The target in assay [2] is Luciferin 4-monooxygenase (Photinus pyralis) (UniProt P08659). Briefly: qHTS assay to identify small molecule inhibitors of firefly luciferase (AID 1224835). Also: nearly all actives have a fitted effect of over 25% in size. Put shortly: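 Quantitative HTS format; KM concentrations of both substrates. Purified P. pyralis FLuc activity quantified from luminescence images.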
Assay [3] in a line: qHTS assay to identify small molecule agonists of the constitutive androstane receptor (CAR) signaling pathway - cell viability counter screen (AID 1224836). Also: nearly all actives have a fitted effect of over 45% in size. Put shortly:
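HepG2-CYP2B6-hCAR, 2500 cells/well, 4 h pre-incubation; cpd 15 conc + PK11195 0.75 uM final; 23 h, 37 C/5% CO2; CellTiter-Fluor, fluorescence.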

A short description of assay [4]: qHTS assay to identify small molecule antagonists of the constitutive androstane receptor (CAR) signaling pathway - cell viability counter screen (AID 1224837). Also: nearly all actives have a fitted effect of over 45% in size. The procedure, abridged: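 Multiplexed cytotoxicity read-out for the CAR antagonist screen: double-stable HepG2-CYP2B6-hCAR cells co-treated with 50 nM CITCO (final) and compound over 15 concentrations, incubated 23 hr, then assessed by CellTiter-Fluor fluorescence.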

Assay [5] addresses Nuclear receptor subfamily 1 group I member 3 (Homo sapiens) (UniProt Q14994). Briefly: qHTS assay to identify small molecule antagonists of the constitutive androstane receptor (CAR) signaling pathway (AID 1224838). Also: nearly all actives have a fitted effect of over 40% in size. Also: potency is read from the fitted curve at half-maximal effect. Put shortly:
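Compounds were titrated across 15 concentrations onto HepG2 cells double-stably expressing hCAR and a CYP2B6-2.2kb reporter, together with 50 nM CITCO (final). After 24 h at 37 C, luciferase activity was measured by luminescence.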

The target is the same in assay [6]. Briefly: qHTS assay to identify small molecule agonists of the constitutive androstane receptor (CAR) signaling pathway (AID 1224839).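 Also: HepG2 cells stably carrying human CAR and a CYP2B6 luciferase reporter; nearly all actives have a fitted effect of over 15% in size.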 Put shortly:
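HepG2-CYP2B6-hCAR cells, 2500/well, 4 h pre-incubation; compounds 15 conc.; PK11195 0.75 uM final; 24 h, 37 C/5% CO2; ONE-Glo luciferase read.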

The nature of assay [7]: qHTS assay to identify small molecule antagonists of the estrogen related receptor signaling pathway with the pleiotropic PPARgamma coactivator (PGC) from Tox21 10K library - cell viability counter screen (AID 1224840; active = well fitted cell-killing curve with a large enough effect in the repeat runs, not every such curve was filed as active; also: nearly all actives have a fitted effect of over 40% in size). The procedure, abridged: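 Step one, plate 2,000 PGC/ERR cells per well; step two, incubate 6 h at 37 C/5% CO2; step three, pin-transfer compounds; step four, incubate 17.5 h; step five, add CellTiter-Fluor and read fluorescence after 30 min.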

Assay [8] addresses Thyrotropin receptor (Homo sapiens) (UniProt P16473). Put plainly: qHTS assay to identify small molecule agonists of the thyroid stimulating hormone receptor (TSHR) signaling pathway (AID 1224843; calls by dose curve; also: nearly all actives have a fitted effect of over 45% in size). The procedure, abridged: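 Cell line HEK293 with TSHR; density 800/well. Exposure 30 min RT. Readout HTRF cAMP (cAMP-d2/anti-cAMP-cryptate), 1 h RT before reading.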
The nature of assay [9]: qHTS assay to identify small molecule agonists of the hypoxia (HIF-1) signaling pathway - cell viability counter screen (AID 1224844; calls by dose curve; also: nearly all actives have a fitted effect of over 50% in size; also: potency is read from the fitted curve at half-maximal effect). The procedure, abridged:
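Tox21 10K compounds were added to HRE-bla ME-180 cells (0.5% dialyzed FBS) and incubated 17 hrs at 37C; ATP-based CellTiter-Glo luminescence then reported cell viability in the same wells.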

Assay [10] can be described thus: qHTS assay to identify small molecule agonists of H2AX (AID 1224845; active = well fitted activation curve with a large enough effect in the signal ratio in the repeat runs, not every such curve was filed as active; the % refers to the signal ratio). Put shortly:
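Wild-type CHO-K1 cells plated overnight, then exposed 3 hr at 37C to compounds at 15 concentrations (0.76% DMSO). Lysed, then HTRF anti-pH2AX(S139)-cryptate/anti-H2AX-d2 detection after 24 hr at room temperature; emissions 665 and 620 nm.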

Assay [11] is described as follows: qHTS assay to identify small molecule agonists of the hypoxia (HIF-1) signaling pathway (AID 1224846; active = well fitted activation curve with a large enough effect in the signal ratio in the repeat runs, not every such curve was filed as active; the % refers to the signal ratio). Put shortly:
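Steps: seed ME-180 HRE-bla cells (2,000/well, 0.5% dialyzed FBS); incubate 5 hrs at 37C; pin-transfer compounds or DMSO; incubate 17 hrs; add LiveBLAzer B/G substrate CCF4-AM; measure reporter activation by FRET.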

The nature of assay [12]: qHTS assay to identify small molecule agonists of H2AX - cell viability counter screen (AID 1224847; calls by dose curve; also: top concentration of the series differs between compounds; nearly all actives have a fitted effect of over 30% in size). The procedure, abridged: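 Cells plated first: CHO-K1, 1000 per well in 10% FBS medium, incubated overnight at 37C. Then 15-point compound titration added (final DMSO 0.76%) for 3 hr. Finally CellTiter-Glo added and luminescence read.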
Assay [13] in a line: A CellTox Green Cytotoxicity Assay to monitor cytotoxicity in HEK293 cells - 0 hour (AID 1224869). Also: nearly all actives have a fitted effect of over 50% in size. The procedure, abridged: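 Cytotoxicity was tracked continuously in HEK293 cells by a DNA-binding dye excluded from viable cells. Compounds were transferred in DMSO 5 h after seeding; fluorescence was recorded at intervals up to 40 h.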
Assay [14] is described as follows: qHTS RealTime-Glo MT Cell Viability Assay in HepG2 cells - 40 hour (AID 1224870). Also: nearly all actives have a fitted effect of over 50% in size. Put shortly: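 HepG2 cells mixed with RealTime-Glo MT reagents (NanoLuc plus cell-permeant prosubstrate) were seeded at 600 cells/well, incubated 5 h at 37 C/5% CO2, then pinned with compounds in DMSO; nonlytic luminescence tracked viability during 40 h treatment.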
Assay [15] is described as follows: qHTS RealTime-Glo MT Cell Viability Assay in HepG2 cells - 24 hour (AID 1224867). Also: nearly all actives have a fitted effect of over 50% in size. Put shortly:
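HepG2 cells (600/well) were dispensed with RealTime-Glo reagents, incubated 5 h at 37 °C, then treated with compounds in DMSO for up to 40 h. Nonlytic NanoLuc luminescence reflecting viable cells was read at each stated time point.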

Assay [16] is described as follows: qHTS RealTime-Glo MT Cell Viability Assay in HEK293 cells - 32 hour (AID 1224868). Also: nearly all actives have a fitted effect of over 50% in size. Also: potency is read from the fitted curve at half-maximal effect. Put shortly: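 HEK293 cells seeded with NanoLuc/prosubstrate reagent, rested 5 h at 37 C, then dosed and kept at 37 C up to 40 h. Nonlytic real-time luminescence from viable cells read at 0, 8, 16, 24, 32 and 40 h.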
Assay [17] is described as follows: qHTS assay to identify small molecule agonists of the estrogen related receptor signaling pathway with the pleiotropic PPARgamma coactivator (PGC) from Tox21 10K library (AID 1224842). Also: nearly all actives have a fitted effect of over 15% in size. Put shortly:
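PGC/ERR reporter cells (NTP line) were seeded 2,000 per well, rested 6 h at 37 C/5% CO2, then pin-dosed with compounds in DMSO for 18 h at 37 C; luciferase read by One-Glo luminescence after 30 min at room temperature.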

Assay [18] can be described thus: qHTS assay to identify small molecule agonists of the estrogen related receptor (ERR) signaling pathway from Tox21 library (AID 1224849; calls by dose curve; also: nearly all actives have a fitted effect of over 15% in size). The note with it: ERR reporter cell line, ONE-Glo luciferase, 18 h; at 92.4 µM (top of the series) unless noted. Put shortly: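 Agonist signal is luciferase luminescence from an ERR reporter cell line treated 18 h at 37 C with DMSO-dissolved compounds, read 30 min after ONE-Glo addition at room temperature.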
% is scaled to controls: 0 for no effect and ±100 for the full control effect.

Luciferin 4-monooxygenase (Photinus pyralis), sequence (P08659 whole entry, looked up): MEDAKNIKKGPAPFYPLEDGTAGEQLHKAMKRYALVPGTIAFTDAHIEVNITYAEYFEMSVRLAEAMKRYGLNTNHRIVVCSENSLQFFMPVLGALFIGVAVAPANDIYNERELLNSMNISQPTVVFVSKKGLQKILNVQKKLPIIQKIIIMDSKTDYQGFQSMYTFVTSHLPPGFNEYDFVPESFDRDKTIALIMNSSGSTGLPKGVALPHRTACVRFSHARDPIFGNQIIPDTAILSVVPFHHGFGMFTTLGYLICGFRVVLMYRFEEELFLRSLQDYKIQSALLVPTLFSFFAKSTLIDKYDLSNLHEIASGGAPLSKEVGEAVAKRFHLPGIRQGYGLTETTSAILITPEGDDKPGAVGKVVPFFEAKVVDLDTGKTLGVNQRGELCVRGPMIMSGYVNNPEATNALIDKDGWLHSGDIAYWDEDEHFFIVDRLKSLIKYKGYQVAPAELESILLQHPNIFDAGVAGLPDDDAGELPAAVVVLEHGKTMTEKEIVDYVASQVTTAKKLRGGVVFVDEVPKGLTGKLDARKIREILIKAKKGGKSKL
Nuclear receptor subfamily 1 group I member 3 (Homo sapiens), sequence (Q14994 whole entry, looked up): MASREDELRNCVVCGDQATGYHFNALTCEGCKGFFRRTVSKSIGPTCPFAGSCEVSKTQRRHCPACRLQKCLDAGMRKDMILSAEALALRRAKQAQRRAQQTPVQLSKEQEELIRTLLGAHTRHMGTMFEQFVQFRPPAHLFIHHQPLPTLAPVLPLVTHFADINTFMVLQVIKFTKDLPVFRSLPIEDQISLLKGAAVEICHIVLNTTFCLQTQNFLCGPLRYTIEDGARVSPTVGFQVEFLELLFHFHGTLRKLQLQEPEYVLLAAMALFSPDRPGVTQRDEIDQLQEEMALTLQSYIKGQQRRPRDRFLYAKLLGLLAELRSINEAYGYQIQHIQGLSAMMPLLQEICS
Thyrotropin receptor (Homo sapiens), sequence (P16473 whole entry, looked up): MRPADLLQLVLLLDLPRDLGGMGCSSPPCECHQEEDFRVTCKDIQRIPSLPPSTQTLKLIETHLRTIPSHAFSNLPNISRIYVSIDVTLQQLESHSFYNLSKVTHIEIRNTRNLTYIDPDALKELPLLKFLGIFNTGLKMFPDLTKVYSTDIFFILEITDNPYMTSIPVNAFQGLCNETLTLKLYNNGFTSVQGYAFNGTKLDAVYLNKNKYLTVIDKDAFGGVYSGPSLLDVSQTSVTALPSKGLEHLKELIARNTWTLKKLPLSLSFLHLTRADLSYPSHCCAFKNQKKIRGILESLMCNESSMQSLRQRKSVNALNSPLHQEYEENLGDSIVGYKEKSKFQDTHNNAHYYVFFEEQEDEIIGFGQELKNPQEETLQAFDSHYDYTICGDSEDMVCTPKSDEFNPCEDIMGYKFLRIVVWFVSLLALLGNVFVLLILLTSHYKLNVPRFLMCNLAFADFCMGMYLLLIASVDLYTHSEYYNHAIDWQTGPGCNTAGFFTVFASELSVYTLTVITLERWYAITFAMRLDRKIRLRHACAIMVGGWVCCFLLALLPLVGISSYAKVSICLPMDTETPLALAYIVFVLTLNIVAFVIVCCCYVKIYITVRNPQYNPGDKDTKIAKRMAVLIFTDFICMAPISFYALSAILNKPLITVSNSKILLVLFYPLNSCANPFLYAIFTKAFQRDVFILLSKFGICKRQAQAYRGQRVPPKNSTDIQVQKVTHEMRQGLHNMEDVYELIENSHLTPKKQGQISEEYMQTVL

Regarding `C=CCOC(=O)/C=C\C(=O)OCC=C`, the Potency entry in [1], in assay [2], in assay [3], in [4], in [5] and in [6] was “inactive” each time. The Potency entry in [7], in [8], in assay [9], in assay [10], in assay [12] and in assay [13] was “inactive” in each case. Further, the Potency result in assay [14] was “inactive”. Further, the compound was called inactive in assay [11].
Consider `CCCCCCOC(=O)CCCCCCCC(=O)OCCCCCC`, for which the Potency entry in assay [1], in assay [2], in [3], in assay [4], in assay [5] and in assay [6] was “inactive” each time. For the same compound, the Potency result in assay [7], in [8], in assay [9], in [12], in assay [15] and in assay [16] was “inactive” each time. Also, the Potency entry in assay [13] and in [14] was “inactive” each time. Besides, the call in assay [11] was inactive.
In the case of `Fc1c(F)c(F)c(Br)c(F)c1F`, the Potency result in assay [1], in [2], in assay [3], in assay [4], in assay [5] and in assay [6] was “inactive” each time. Besides, the Potency result in [7], in assay [8], in assay [10], in assay [12], in [15] and in assay [16] was “inactive” each time. Also, the Potency entry in [13] and in assay [14] was “inactive” throughout. In addition, the call in [11] was inactive.
Take `Cc1nc2ccccn2c(=O)c1CCN1CCC(C(=O)c2ccc(F)cc2)CC1`: the Potency entry in [1], in [2], in assay [3], in assay [4], in [5] and in assay [6] was “inactive” throughout. The Potency entry in assay [7], in assay [17], in assay [10], in [15] and in assay [14] was “inactive” in each case. In [18], the activity change, positive = activation is -25.4% [at 42.5 µM]. Moreover, in [16], the Potency was 7.56 µM (active).
Turning to `CC(=O)N(c1onc(C)c1C)S(=O)(=O)c1ccc(N)cc1`, the Potency result in assay [1], in assay [2], in assay [3], in assay [4], in assay [5] and in [6] was “inactive” in each case. Further, the Potency result in assay [7], in assay [8], in assay [9], in assay [12], in assay [16] and in assay [13] was “inactive” in each case. Besides, the Potency entry in assay [14] is “inactive”. The compound was classed as inactive in assay [11].
In the case of `CCCCCCCCCCCC[N+](C)(C)CCCS(=O)(=O)[O-]`, the Potency result in assay [1], in assay [2], in assay [3], in assay [4], in assay [5] and in assay [6] was “inactive” in each case. The Potency entry in assay [7], in assay [8], in assay [9], in [15], in [16] and in assay [13] was “inactive” in each case. The Potency result in [14] is “inactive”. Also, the result in assay [11] was inactive.
Take `COCc1c(C(C)C)nc(C(C)C)c(/C=C/[C@@H](O)C[C@@H](O)CC(=O)O)c1-c1ccc(F)cc1`: the Potency result in [1], in assay [2], in assay [3], in assay [4], in assay [6] and in assay [7] was “inactive” throughout. Also, the Potency entry in assay [8], in assay [9], in assay [10], in assay [12] and in assay [13] was “inactive” each time. In addition, the Potency in [5] was 4.73 µM (active) and 6.05 µM (active). Besides, the compound was classed as inactive in assay [11].
With `OCCSc1ccccc1`, the Potency result in [1], in assay [2], in assay [3], in assay [4], in [5] and in assay [6] was “inactive” throughout. The Potency entry in assay [7], in assay [8], in assay [10], in assay [12], in [15] and in assay [16] was “inactive” throughout. The Potency result in assay [13] and in assay [14] was “inactive” in each case. For the same compound, the Potency in [9] is 21.9 µM (active).
Consider `CCN(CC)CCNC(=O)c1ccc(NC(C)=O)cc1`, for which the Potency entry in assay [1], in assay [2], in assay [3], in [4], in assay [5] and in assay [6] was “inactive” in each case. Also, the Potency result in [7], in assay [9], in assay [12], in assay [15], in assay [16] and in assay [14] was “inactive” each time.
